Data as given in PubChem BioAssay (Tox21).
Results filed as inconclusive are left out. Active and inactive are the calls of the source. Unless noted, the call rests on the fitted dose curve; in most records, active means well fitted curve in the direction sought with a large enough effect in the repeat runs; inconclusive means weak or mixed curves; inactive means no such curve, though single readings can be large; an effect the other way counts as inactive or inconclusive.

Columns and labels:
[1] = qHTS assay for small molecules that induce genotoxicity in human embryonic kidney cells expressing luciferase-tagged ATAD5 (AID 651632); further: nearly all actives have a fitted effect of over 15% in size
Method in brief: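 DMSO vehicle served as the control. HEK293T reporter cells, 16 hr at 37C, then 30 min Amplite at room temperature; ATAD5 induction is measured as luciferase activity.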

[2] = qHTS assay for small molecule disruptors of the mitochondrial membrane potential - cell viability (AID 720634; calls by dose curve;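 further: human HepG2 liver cancer cells; series mostly up to about 83 µM; nearly all actives have a fitted effect of over 20% in size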)
Method in brief: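 Viability of HepG2 cells is scored from ATP content by luminescence; cells are exposed to compound for 1 hr at 37 C and 5% CO2, then dosed with m-MPI dye before the CellTiter-Glo reagent.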

[3] = qHTS assay for small molecule disruptors of the mitochondrial membrane potential (AID 720635); further: potency means the concentration at half of the fitted maximal effect
Method in brief: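 HepG2 cells (2,000/well) attached overnight at 37C, then took compound for 1 hr at 37C, 5% CO2. Mito-MPS dye was added for 30 min; fluorescence was read at 490/535 nm (monomers) and 540/590 nm (aggregates).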

[4] = qHTS assay to test for compound auto fluorescence at 590 nm (red) in HepG2 cells (AID 720674)
Method in brief: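 Rose Bengal sodium served as the red fluorophore standard. HepG2 monolayers (overnight attachment, MEM with 10% FBS) were exposed to test compounds for 1 hr at 37 C and read at Ex 540/Em 590 nm.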

[5] = qHTS assay to test for compound auto fluorescence at 535 nm (green) in HepG2 cells (AID 720675)
[6] = qHTS assay to test for compound auto fluorescence at 460 nm (blue) in HEK293 cells (AID 720678)
Method in brief: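 Blue read-out at excitation 405 nm and emission 460 nm follows overnight compound exposure of HEK293 cells at 37C in 5% CO2. Activity is given as auto fluorescence equivalency to triamterene.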

[7] = qHTS assay to test for compound auto fluorescence at 535 nm (green) in HEK293 cells (AID 720680)
[8] = qHTS assay to test for compound auto fluorescence at 460 nm (blue) in HEK293 cell free culture (AID 720681)
Method in brief: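 Test compounds were pinned into cell-free culture medium (DMEM with 10% FBS) and fluorescence was read directly at Ex/Em 405/460 nm. Signals were expressed as fluorescence equivalents of triamterene, with DMSO vehicle as control.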

[9] = qHTS assay to test for compound auto fluorescence at 535 nm (green) in HEK293 cell free culture (AID 720682)
Method in brief: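 Compounds were pin-transferred into cell-free DMEM with 10% FBS, and green fluorescence was read at excitation 485 nm and emission 535 nm. Intensities were expressed as fluorescein-equivalent values.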

[10] = qHTS assay to test for compound auto fluorescence at 590 nm (red) in HEK293 cell free culture (AID 720683)
Method in brief: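 Tox21 10K library compounds were pinned into cell-free DMEM with 10% FBS and fluorescence was read at excitation 540 nm. Activity is expressed as Rose Bengal sodium equivalency.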

[11] = qHTS assay to test for compound auto fluorescence at 460 nm (blue) in HepG2 cell free culture (AID 720685)
Method in brief: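 Cell-free plates of MEM plus 10% FBS received 23 nL compound or DMSO vehicle; blue-channel (405/460 nm) intensity scored against triamterene as reference fluorophore.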

[12] = qHTS assay to test for compound auto fluorescence at 535 nm (green) in HepG2 cell free culture (AID 720686)
[13] = qHTS assay to test for compound auto fluorescence at 460 nm (blue) in HepG2 cells (AID 720687)
Method in brief: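 Cells (2,000/well in MEM with 10% FBS) attached overnight at 37 C, then were exposed to compound or DMSO for 1 hr at 37 C, 5% CO2. Fluorescence read at Ex/Em 405/460 nm, expressed as triamterene-equivalent signal.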

[14] = molecular target: Glucocorticoid receptor (Homo sapiens) (UniProt P04150); test: qHTS assay to identify small molecule agonists of the glucocorticoid receptor (GR) signaling pathway (AID 720691; active means well fitted activation curve with a large enough effect in the signal ratio in the repeat runs, not every such curve was filed as active; the % refers to the signal ratio)
Sequence of Glucocorticoid receptor (Homo sapiens) (P04150 whole entry, looked up): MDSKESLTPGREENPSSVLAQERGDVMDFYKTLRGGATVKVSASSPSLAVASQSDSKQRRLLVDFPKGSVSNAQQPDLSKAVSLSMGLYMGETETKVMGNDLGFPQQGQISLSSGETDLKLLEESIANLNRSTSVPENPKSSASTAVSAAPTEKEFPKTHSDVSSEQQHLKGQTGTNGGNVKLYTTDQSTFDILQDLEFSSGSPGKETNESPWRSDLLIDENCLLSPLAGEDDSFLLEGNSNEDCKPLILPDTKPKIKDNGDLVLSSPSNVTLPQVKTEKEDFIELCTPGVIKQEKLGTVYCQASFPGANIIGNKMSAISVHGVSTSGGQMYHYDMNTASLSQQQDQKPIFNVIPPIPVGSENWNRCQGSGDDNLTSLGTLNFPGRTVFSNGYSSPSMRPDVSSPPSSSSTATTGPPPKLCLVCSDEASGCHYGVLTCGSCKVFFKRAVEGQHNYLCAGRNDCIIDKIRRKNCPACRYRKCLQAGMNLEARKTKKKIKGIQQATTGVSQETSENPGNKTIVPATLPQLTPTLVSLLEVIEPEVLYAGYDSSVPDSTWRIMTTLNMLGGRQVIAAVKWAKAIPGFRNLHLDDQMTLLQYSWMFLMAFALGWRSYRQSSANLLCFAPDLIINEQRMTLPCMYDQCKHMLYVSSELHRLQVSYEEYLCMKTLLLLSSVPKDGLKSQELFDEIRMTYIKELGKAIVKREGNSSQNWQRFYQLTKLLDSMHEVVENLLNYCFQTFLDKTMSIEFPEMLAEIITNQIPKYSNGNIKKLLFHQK
Method in brief: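 Compounds in DMSO, alongside positive controls, were added to GR-bla HeLa reporter cells and incubated 18 h at 37 C; GRE-driven beta-lactamase was detected by fluorescence after 2 h with FRET substrate at room temperature.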

[15] = molecular target: Glucocorticoid receptor (Homo sapiens) (UniProt P04150); test: qHTS assay to identify small molecule antagonists of the glucocorticoid receptor (GR) signaling pathway (AID 720692; active means well fitted inhibition curve with a large enough effect in the signal ratio in the repeat runs, not every such curve was filed as active; the % refers to the signal ratio; further: potency means the concentration at half of the fitted maximal effect)
Method in brief: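 In a 1536-well cell format, compounds were added 4 h after seeding GR-bla HeLa cells, together with dexamethasone at 5 nM final; reporter activity was measured by FRET-substrate fluorescence following 18 h at 37 C.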

[16] = qHTS assay for small molecule agonists of the p53 signaling pathway - cell viability (AID 651633; calls by dose curve;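 further: p53RE-bla HCT reporter cells with a stable beta-lactamase p53 reporter; series mostly up to about 83 µM; nearly all actives have a fitted effect of over 30% in size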)
Method in brief: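 p53RE-bla cells, seeded at 4,000 per well and rested 5 h at 37 C/5% CO2, received compounds in DMSO for 16 h at 37 C. CellTiter-Glo was then added, and luminescence was read after 30 min at room temperature to gauge cytotoxicity.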

[17] = qHTS assay to test for compound auto fluorescence at 590 nm (red) in HEK293 cells (AID 720679)
Method in brief: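 Red channel, Ex/Em 540/590nm; signal expressed as equivalency to Rose Bengal sodium. HEK293, 2,000 cells/well, 10% dialyzed FBS; 23 nL compound pinned after 4-5 hr attachment; overnight 37C/5% CO2 before reading.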

[18] = qHTS assay to test for compound auto fluorescence at 590 nm (red) in HepG2 cell free culture (AID 720684)
Method in brief: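 Readout: intrinsic compound fluorescence at 590 nm emission after 540 nm excitation, scaled to Rose Bengal sodium. Matrix was cell-free MEM with 10% FBS; DMSO vehicle wells served as control.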

[19] = qHTS assay for small molecules that induce genotoxicity in human embryonic kidney cells expressing luciferase-tagged ATAD5 - cell viability (AID 651634; calls by dose curve; further: nearly all actives have a fitted effect of over 25% in size; further: potency means the concentration at half of the fitted maximal effect)
Method in brief: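 Here HEK293T cells with the ATAD5 luciferase reporter are incubated with test compounds for 15.5 hr, and cytotoxicity is then gauged by measuring protease activity in live cells using fluorescence.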

Measured: Potency

Cc1ccc2c(c1)CCCN2
not listed: [16] | [17] | [18] | [19]
inactive: all other assays above

COC1CCC=CO1 (stereo not given)
not listed: [14] | [15] | [19]
inactive: all other assays above

c1ccc(CCCc2ccncc2)cc1
active: [3] 10.9 µM
not listed: [15] | [19]
inactive: all other assays above

CC(C)COC(=O)c1ccc(O)cc1
active: [3] 12.2 µM
not listed: [2] | [5] | [15] | [17] | [18] | [19]
inactive: all other assays above

CC(CN(CCN(CC(C)OCCO)CC(C)OCCO)CC(C)OCCO)OCCO (stereo not given)
not listed: [3] | [14] | [15] | [17] | [18] | [19]
inactive: all other assays above

CN1C(CSCC(F)(F)F)Nc2cc(Cl)c(S(N)(=O)=O)cc2S1(=O)=O (stereo not given)
not listed: [16]
inactive: all other assays above

CCN(Cc1cccc(S(=O)(=O)O)c1)c1ccc(C(=C2C=CC(=[N+](CC)Cc3cccc(S(=O)(=O)O)c3)C=C2)c2ccc(O)cc2S(=O)(=O)[O-])cc1
active: [19] 33.1 µM
not listed: [2] | [3] | [16] | [17]
inactive: all other assays above

Nc1ccc(F)cc1
not listed: [1] | [3]
inactive: all other assays above

C=CCOC(=O)COCCC(C)C
not listed: [3] | [15] | [16] | [17]
inactive: all other assays above

O[C@@H](CNC[C@H](O)[C@H]1CCc2cc(F)ccc2O1)[C@@H]1CCc2cc(F)ccc2O1
active: [15] 23.9 µM
not listed: [3] | [14] | [16] | [19]
inactive: all other assays above

COC(=O)C1=C(C)NC(C)=C(C(=O)OC(C)(C)CN(C)CCC(c2ccccc2)c2ccccc2)C1c1cccc([N+](=O)[O-])c1 (stereo not given)
active: [3] 5.96 µM | [15] 6.74 µM
not listed: [2] | [16] | [19]
inactive: all other assays above
